We go through 104 compounds from PubChem BioAssay AID376 (PDSP, 2006).

In all, about 2,000 compounds went through this assay and about 250 (12%) were called active. Shown is part of a subset that was picked to be rich in actives. Unmarked numbers belong to inactive results. No stated cut-off is given here; in the data, active means hERG blockade below about -20% or above about 20%; inactive means in between.

This assay deals with Voltage-gated inwardly rectifying potassium channel KCNH2 (Homo sapiens) (UniProt Q12809). In words: modulators of KCNH2 ion channel function, cellular (AID 376).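 Further: 0% = buffer alone and 100% = reference blocker.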 The conditions noted are these: hERG-expressing cells, channel activity single-concentration screen; concentration not given here. In general terms: The hERG channel carries a current that helps repolarise heart muscle cells.
Sequence of Voltage-gated inwardly rectifying potassium channel KCNH2 (Homo sapiens) (Q12809 whole entry, looked up): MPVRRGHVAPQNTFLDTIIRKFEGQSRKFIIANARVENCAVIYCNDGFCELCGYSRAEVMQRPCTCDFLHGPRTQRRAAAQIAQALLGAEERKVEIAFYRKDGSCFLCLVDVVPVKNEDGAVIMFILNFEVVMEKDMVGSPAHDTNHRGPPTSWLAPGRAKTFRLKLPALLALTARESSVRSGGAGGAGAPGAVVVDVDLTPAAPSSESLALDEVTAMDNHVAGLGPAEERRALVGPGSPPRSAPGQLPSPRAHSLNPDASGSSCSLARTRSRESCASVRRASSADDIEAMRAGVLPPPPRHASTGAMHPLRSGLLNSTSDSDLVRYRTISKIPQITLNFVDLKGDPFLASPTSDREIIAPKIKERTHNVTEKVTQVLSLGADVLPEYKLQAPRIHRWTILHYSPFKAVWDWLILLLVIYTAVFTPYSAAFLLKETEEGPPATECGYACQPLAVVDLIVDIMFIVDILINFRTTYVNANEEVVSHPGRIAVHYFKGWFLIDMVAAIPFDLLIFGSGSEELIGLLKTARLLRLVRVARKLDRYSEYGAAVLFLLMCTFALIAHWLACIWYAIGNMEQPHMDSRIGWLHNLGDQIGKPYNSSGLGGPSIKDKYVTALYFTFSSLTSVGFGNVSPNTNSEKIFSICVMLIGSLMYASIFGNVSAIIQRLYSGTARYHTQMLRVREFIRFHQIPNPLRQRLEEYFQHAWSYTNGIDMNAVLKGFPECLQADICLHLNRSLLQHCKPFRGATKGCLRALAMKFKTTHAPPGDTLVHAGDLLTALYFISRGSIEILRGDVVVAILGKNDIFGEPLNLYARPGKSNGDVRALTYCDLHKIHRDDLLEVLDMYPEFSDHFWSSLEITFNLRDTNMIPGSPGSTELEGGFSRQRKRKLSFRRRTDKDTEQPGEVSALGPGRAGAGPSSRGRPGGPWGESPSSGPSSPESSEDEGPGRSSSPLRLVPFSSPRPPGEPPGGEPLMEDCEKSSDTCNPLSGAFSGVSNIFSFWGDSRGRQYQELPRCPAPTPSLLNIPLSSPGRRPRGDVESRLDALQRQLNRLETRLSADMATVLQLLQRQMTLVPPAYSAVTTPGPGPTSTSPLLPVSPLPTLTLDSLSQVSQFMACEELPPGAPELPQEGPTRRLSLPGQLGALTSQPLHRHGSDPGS
Consider `CN1CC(c2ccccc2)C(O)(C2(c3ccccc3)CN(C)CC(c3ccccc3)C2=O)C(c2ccccc2)C1` (centres undefined), for which the hERG blockade was 20.8% (active).

As for `O=C(O)CC(Nc1ccccc1)C(=O)O` (centres undefined), the hERG blockade was 12.6%.

With `O=C(O)CSc1cc(-c2ccccc2)nc2ccccc12`, the hERG blockade is -16.2%.

For the compound `[O-][N+](CCO)(CCO)c1ncnc2nc[nH]c12`, the hERG blockade was 13%.

With `ClC(Cl)(Cl)C(N1CCN(c2ccccc2)CC1)N1CCN(c2ccccc2)CC1`, the hERG blockade was 3.84%.

On to `O=C(c1ccccc1)C(Nc1ccc2ccccc2c1)c1ccccc1` (centres undefined), for which the hERG blockade is 25.3% (active).

With `CC(CCC(=O)O)C1CCC2C3C(O)CC4CC(O)CCC4(C)C3CC(O)C12C` (centres undefined), the hERG blockade was 5.61%.

With `Oc1ccc(Cc2cc(Cl)cc(Cl)c2O)cc1Cl`, the hERG blockade is 45.1% (active).

Regarding `c1cncc(CSc2ncnc3nc[nH]c23)c1`, the hERG blockade is -11.9%.

`O=C(O)C1C2C=CC(O2)C1C(=O)Nc1ccccc1` (centres undefined): the hERG blockade is -12.4%.

Regarding `Clc1ccccc1C(Nc1ncccn1)Nc1ncccn1`, the hERG blockade is 3.73%.

Regarding `Cc1ncc(CSC(=N)N)n1Cc1ccccc1`, the hERG blockade is -16.6%.

On to `CC1=NN(c2ccc(S(=O)(=O)O)cc2)C(=O)C1=Cc1ccc(Cl)cc1`, for which the hERG blockade is 41% (active).

In the case of `O=C1c2ccccc2C(=O)N1CCCSc1ccccc1`, the hERG blockade was 23.2% (active).

As for `c1ccc(CCc2cccnc2)nc1`, the hERG blockade is 5.71%.

For the compound `CC(=O)OC1CCC2(C)C(=CCC3C2CCC2(C)C(C(C)C(=O)O)CCC32)C1` (centres undefined), the hERG blockade is -4.67%.

With `COc1ccc(NCc2c(O)ccc3ccccc23)cc1`, the hERG blockade was -7.42%.

As to `CC(C)C12CCC3(CCC4C(C)(C(=O)O)CCCC4(C)C3C1)C(CN)C2` (centres undefined), the hERG blockade is -4.91%.

With `ON(CCc1ccccn1)Cc1ccccc1`, the hERG blockade was -7.89%.

Consider `CN(C)CCC(C(=O)C(C)(C)C)c1ccccn1` (centres undefined), for which the hERG blockade was -9.42%.

As for `COc1ccc(CC(O)CN2CCOCC2)cc1` (centres undefined), the hERG blockade was -3.36%.

Turning to `Ic1ccc2c(c1)N(c1ccccc1)c1cc(Nc3ccc4nc5ccc(I)cc5[n+](-c5ccccc5)c4c3)ccc1N2`, the hERG blockade was 30.3% (active).

As to `CC(C)COC(c1ccc2c(c1)OCO2)C(C)Br` (centres undefined), the hERG blockade is 0.642%.

`NC(=O)c1nnn(Cc2cc(Cl)c(C(=O)c3ccc(Cl)cc3)c(Cl)c2)c1N`: the hERG blockade was 17.3%.

As to `NCC1OC(n2cnc3c(N)ncnc32)CC1O` (centres undefined), the hERG blockade was -23.5% (active).

`NC(=O)CC(N)c1nn[nH]n1` (centres undefined): the hERG blockade was -2.74%.

`O=C1c2ccccc2C(=O)N1CC1(C(=O)O)NCCS1(=O)=O` (centres undefined): the hERG blockade was 4.44%.

On to `CC(C)Cn1cnc2c(SCc3ccc(Cl)cc3Cl)nc(N)nc21`, for which the hERG blockade is 20.1% (active).

`c1ccc2sc(SCN(C3CCCCC3)C3CCCCC3)nc2c1`: the hERG blockade was 12.7%.

`c1ccc(C(CCN2CCCC2)c2ccccn2)cc1` (centres undefined): the hERG blockade is 3.48%.

`O=C(O)C1C2OC(C(Br)C2Br)C1C(=O)O` (centres undefined): the hERG blockade is -2.82%.

With `COc1ccc(C(C)c2cc3c(cc2O)OCO3)cc1` (centres undefined), the hERG blockade was 30% (active).

`O=S(=O)(O)c1ccc(N=Nc2ccc3c(S(=O)(=O)O)cccc3c2O)c2ccccc12`: the hERG blockade is 14.9%.

As for `CC(SCc1ccccc1)C(=O)O` (centres undefined), the hERG blockade is 3.31%.

As for `NC(N)=NN=Cc1ccc(O)c(C(=O)O)c1`, the hERG blockade is 7.85%.

`O=C1CSC(=S)N1N=Cc1ccc(Cl)c([N+](=O)[O-])c1`: the hERG blockade was 8.8%.

`c1ccc(COC2NCCN2Cc2ccccc2)cc1` (centres undefined): the hERG blockade is 7.69%.

Consider `Cn1c(=O)c2c(ncn2CN2CCN(Cn3cnc4c3c(=O)n(C)c(=O)n4C)CC2)n(C)c1=O`, for which the hERG blockade is 0.775%.

Take `N=Nc1c(OC(=O)Nc2ccccc2)[nH]c2ccccc12`: the hERG blockade is 18.5%.

`NC(=O)C(=Cc1ccncc1)c1cccc2ccccc12`: the hERG blockade is -12.9%.

In the case of `S=C(S)NCCN1CCNCC1`, the hERG blockade was 6.35%.

Consider `Cc1cccc2c1Oc1ccccc1C2NC(=O)c1ccc([N+](=O)[O-])cc1` (centres undefined), for which the hERG blockade was 32.2% (active).

For `CC(=O)C1CCC2C1(C)CC=C1C23C=CC2(CC(O)CCC12C)C(C(=O)O)C3C(=O)O` (centres undefined), the hERG blockade is 3.22%.

With `Oc1cc(CN2COc3ccccc32)c(O)cc1CNC1CCCCC1`, the hERG blockade is 6.98%.

`O=C(O)CCSCc1ccccc1`: the hERG blockade was -0.0927%.

On to `O=C(O)c1cc(Cl)cc(Cc2cc(Cl)cc(C(=O)O)c2O)c1O`, for which the hERG blockade is 17.1%.

`Cn1c(=O)c2[nH]c(C3CC(=O)CC(c4nc5c([nH]4)c(=O)n(C)c(=O)n5C)N3)nc2n(C)c1=O` (centres undefined): the hERG blockade was -8.89%.

For `CC1(C)SC2C(NC(=O)Cc3ccccc3)C(=O)N2C1C(=O)O` (centres undefined), the hERG blockade was 1.04%.

In the case of `O=[N+]([O-])c1ccc(NN=C2c3ccccc3Cc3ccccc32)c([N+](=O)[O-])c1`, the hERG blockade is 8.87%.

`O=C(O)CN(CCN(CC(=O)O)CC(=O)O)CC(=O)O.[Mn+2]`: the hERG blockade is -6.49%.

Consider `Nc1nc(-c2ccccc2)c(-c2ccccc2)c(-c2nc(N)nc(-c3ccccc3)c2-c2ccccc2)n1`, for which the hERG blockade is 1.5%.

As to `O=C(O)CCc1c2ccc(=O)c(O)c-2oc2c(O)c(O)ccc12`, the hERG blockade is 6.94%.

On to `O=C(O)CCCSc1ccccc1`, for which the hERG blockade was 8.71%.

For `Oc1ccc2ccccc2c1Cc1c(O)ccc2ccccc12`, the hERG blockade is 8.8%.

Regarding `NC1=C(O)C(=O)C(c2c[nH]c3ccc(OCc4ccccc4)cc23)O1` (centres undefined), the hERG blockade is 12.8%.

For `O=C(O)CCn1cnc2c(=S)nc[nH]c21`, the hERG blockade is -35.8% (active).

On to `Cc1ccc(S(=O)(=O)NC(CN)C(=O)O)cc1` (centres undefined), for which the hERG blockade is 4.41%.

As to `CC(=O)Nc1nc(NC(C)=O)c2[nH]c(CO)nc2n1`, the hERG blockade was 0.0402%.

Turning to `CC(CCC(=O)O)C1CCC2C3CCC4CC(O)CCC4(C)C3CC(O)C12C` (centres undefined), the hERG blockade is 2.74%.

Regarding `O=c1[nH]c(=S)[nH]c(-c2ccccc2)c1Cc1c(O)ccc2ccccc12`, the hERG blockade was -0.358%.

In the case of `N=c1nc(N)nc(N)n1-c1ccc(S(N)(=O)=O)cc1`, the hERG blockade is -2.11%.

With `O=S(=O)(O)c1ccc2c(N=Nc3c(O)ccc4ccccc34)cccc2c1`, the hERG blockade was 49.9% (active).

Consider `O=C(O)c1ccc(C(=O)O)c2c(C(=O)O)ccc(C(=O)O)c12`, for which the hERG blockade is -5.21%.

Consider `Cc1[nH]c2c(C)ccc(C)c2c1CC(=O)O`, for which the hERG blockade was -7.4%.

Regarding `CC1=CC(C2C(=NO)C=C(C)CC2(C)C)C(O)C(C)(C)C1` (centres undefined), the hERG blockade was 2.54%.

On to `OCCNc1ncnc2nc[nH]c12`, for which the hERG blockade is 3.32%.

In the case of `NC(=O)N=C(N)NC(=O)c1ccccc1`, the hERG blockade was -1.06%.

Take `O=C(O)c1ccc(C(=O)c2ccccc2)c(C(=O)O)c1`: the hERG blockade was 1.04%.

Take `NC(CNO)C(=O)O` (centres undefined): the hERG blockade was -10.6%.

Regarding `Cc1cc2c(SCc3ccccc3Cl)nc(N)nc2nc1C`, the hERG blockade was -7.31%.

`c1c[nH]c(CN2CCOCC2)n1`: the hERG blockade is 2.23%.

Consider `NC(CSCc1ccccc1)C(=O)O` (centres undefined), for which the hERG blockade was -2.53%.

Take `CC1(C)SC2C(C(=O)O)N=C(Cc3ccccc3)N2C1C(=O)O` (centres undefined): the hERG blockade was 4.53%.

Regarding `O=C(O)CC(Cc1ccccc1Cl)C(=O)O` (centres undefined), the hERG blockade is 9.3%.

For the compound `Nc1ccc(S(=O)(=O)Nc2cnc3ccccc3n2)cc1`, the hERG blockade is 8%.

With `COc1ccc(OC)c(-c2cc(C(=O)O)c3cc4ccccc4cc3n2)c1`, the hERG blockade is -16.1%.

As to `OC1COC(OCc2ccccc2)C(O)C1O` (centres undefined), the hERG blockade is -4.05%.

For `CSc1nc(C)cc(Nc2ccc(O)c(CN3CCCCC3)c2)n1`, the hERG blockade was 14.8%.

Turning to `O=C(O)C1CCCN1` (centres undefined), the hERG blockade is 5.2%.

As for `CC12CCC(=O)C=C1CCC1C2C(O)CC2(C)C1CCC2(O)C(=O)CO` (centres undefined), the hERG blockade is 14.3%.

For the compound `NC(N)=NN=Cc1ccc(C2CCNCC2)cc1`, the hERG blockade is 6.62%.

As to `CS(=O)(=O)c1ccc(C=NNC(N)=S)cc1`, the hERG blockade is -0.277%.

With `CN1CCCC(C(=O)OCC(=O)C2(O)CCC3C4CCC5=CC(=O)CCC5(C)C4C(O)CC32C)C1` (centres undefined), the hERG blockade is 25.6% (active).

In the case of `Clc1ccc2c(NCCNc3ccnc4cc(Cl)ccc34)ccnc2c1`, the hERG blockade is 0.444%.

On to `O=C1c2ccccc2C(=O)c2c(NC(=O)c3ccc4c5c(ncnc35)-c3ccccc3C4=O)cccc21`, for which the hERG blockade was 6.48%.

Take `O=S(=O)(O)c1cc(N=[N+]([O-])c2cc(S(=O)(=O)O)c3ccccc3c2)cc2ccccc12`: the hERG blockade is 20.3% (active).

With `Cc1ccc(CSC(N)=Nc2ccccc2)cc1C`, the hERG blockade is 14.3%.

For the compound `CN(C)CCCN=c1c2ccccc2n(C)c2[nH]c(=O)n(C)c(=O)c12`, the hERG blockade was 54.8% (active).

Consider `[N-]=[N+]=Nc1ccccc1-c1ccccc1[N+](=O)[O-]`, for which the hERG blockade is -19.7%.

Turning to `O=C(O)C(Br)C(Br)c1ccccc1[N+](=O)[O-]` (centres undefined), the hERG blockade was -1.11%.

Take `O=C1C(Cl)=C(Nc2ccc(S(=O)(=O)Nc3ccccn3)cc2)C(=O)c2ccccc21`: the hERG blockade was 9.57%.

On to `CC(=NNC(=O)c1ccncc1)c1ccc2ccccc2c1O`, for which the hERG blockade was -2.47%.

`CN(C)CC1CCCC(CN(C)C)C1=O` (centres undefined): the hERG blockade was -6%.

As to `Cc1ccc(N2CCN(CCC(=O)O)CC2)cc1`, the hERG blockade was -0.109%.

For the compound `O=C(O)CCNc1ncnc2nc[nH]c12`, the hERG blockade is 14%.

As for `Cc1nc(N)nc2ccccc12`, the hERG blockade was 1.82%.

With `Nc1nc2c(ncn2C2CCC(CO)O2)c(=O)n1C(=O)c1ccccc1` (centres undefined), the hERG blockade was -28.6% (active).

In the case of `CN(C)CCCN1c2ccc3ccccc3c2Sc2cccc(Cl)c21`, the hERG blockade is 30.4% (active).

Consider `CC12CC(=O)C3C(CCC4=CC(=O)CCC43C)C1CC=C2CC(=O)O` (centres undefined), for which the hERG blockade was -16.4%.

`CN(C)CCCc1c2ccccc2nc2ccc(Cl)cc12`: the hERG blockade was 35.2% (active).

Take `CSC12C(=O)CC3(C)C(CCC3(O)C(=O)CO)C1CCC1=CC(=O)CCC12C` (centres undefined): the hERG blockade was 3.28%.

Take `CN(C)CCCn1c2c3ccccc3ccc2c2oc(=O)c3ccccc3c21`: the hERG blockade is 122% (active).

As to `O=C(O)CC(Cc1ccccc1)C(=O)O` (centres undefined), the hERG blockade was 6.37%.

In the case of `CC(=NS(=O)(=O)c1ccc(Cl)c(Cl)c1)OCC(C)(C)C`, the hERG blockade was 21.3% (active).
